Experimental data taken from PubChem BioAssay AID662 (National Center for Advancing Translational Sciences (NCATS), 2007).
Hit rate of the full screen: of about 71,000 compounds, about 1,800 (2.5%) were called active. Another 26% or so got no clear call; they are omitted. This excerpt belongs to a sample that is enriched for actives. A number with no mark means an inactive call. Calls follow the shape of the dose curve; as a rule, active = well fitted activation curve with a large enough effect in the signal ratio, with a control signal flat (not every such curve was filed as active); inconclusive = small, poorly fitted or top-dose-only effect, or effect the other way, or a change in a side signal; inactive = flat fitted curve, though single readings scatter; the % refers to the signal ratio.

experiment: Cell signaling CRE-BLA (Fsk stim); settings: CHO CRE-bla reporter (cAMP response element driving beta-lactamase), forskolin EC10, beta-lactamase ratio; series mostly up to 38.2 µM; activity change, negative = inhibition: at the top concentration; as to activity change, negative = inhibition: % of control where 0% means no effect
From the text: NIH Molecular Libraries Screening Centers Network [MLSCN]
NIH Chemical Genomics Center [NCGC]
Assay Provider: Marshall W. Nirenberg, U.S. National heart lung & blood institute
Memories persist for different lengths of time, from seconds or minutes to a lifetime. There are two kinds of memory: short-term memory (STM) and long-term memory (LTM). STM lasts for minutes to hours, which maybe mediated by modifications of molecules involved in synaptic functions. LTM lasts for days or longer, and may be due to the formation of new synapses or restructuring of existing synapses. LTM, but not STM, requires gene transcription and synthesis of proteins. CREB (cyclic-AMP Responsive Element Binding Protein) is one of the candidates plays an important role for enhancement of some types of LTM. CREB, a family of transcription factors, regulates the transcription of genes containing cAMP Responsive Elements (CRE). CRE is a nucleotide sequence often found in the promoter regions of genes that are binding sites for CREB.
Using a beta-lactamase reporter-gene under control of cAMP responsive element, a cell-based assay [CellSensor(TM) CRE-bla CHO developed by Invitrogen Corp.] was used to measure forskolin-induced signaling. Library compounds were measured for their ability to modulate positively or negatively the action of EC10 NKH 477, a water soluble forskolin, on reporter gene activity. Compounds were screened in a titration series in 1536-well format. Positive and negative modulators were identified based on the AC50 values derived from the screening data.
NCGC Assay Protocol Summary
2000 cells/5uL in Opti-MEM medium containing 0.5% dialyzed FBS, 0.1 mM NEAA, 1 mM sodium pyruvate and 10 mM HEPES was dispensed into 1536-well plates and cells were cultured at 37 degrees Celsius overnight. […] And then the plates were incubated at 37 degrees Celsius for 3 hours. 1 uL of CCF4-dye mixture was added to each well. After incubated at room temperature for 2 hours the plates were measured on an EnVision plate reader at Excitation 405nm, Emission1=460nm and Emission 2=530nm. The %Activity was determined from the ratio of 460nm/530nm.
Keywords: NIH Roadmap, MLSCN, MLSMR, qHTS, NCGC, CRE, beta-lactamase reporter-gene assay.
Potency is read from the fitted curve at half-maximal effect.

With `O=C1c2ccccc2-c2ncnc3c(N4CCOCC4)cc(N4CCOCC4)c1c23` the Potency was 2.51 µM (active).
For `CC(=O)c1ccc(Oc2cc(C)nc(-n3nc(C)cc3C)n2)cc1`, the Potency was 7.94 µM (active).
In the case of `COC(=O)C1=C(C)NC2=C(C(=O)c3ccccc32)C1c1ccc(-c2ccc(C(=O)O)cc2)o1` (centres undefined), the Potency is reported as 0.398 µM (active).
With `Cc1cc(C)c2nc(N3CCCC3)c(C#N)cc2c1` the Potency was 10 µM (active).
In the case of `Cn1nc(-c2ccc(N3CCOCC3)c(NC(=O)c3ccccc3)c2)c2ccccc2c1=O`, the Potency is reported as 7.94 µM (active).
With `COc1ccc(CNc2ncnc3ccc(-c4cccnc4)cc23)c(OC)c1` the Potency was 1 µM (active).
In the case of `Cc1nc(SCC(=O)Nc2cc(C)on2)c2c3c(sc2n1)CCCC3`, the Potency is reported as 2.51 µM (active).
With `Cc1nc(SCC(=O)Nc2cc(C)on2)c2c(C)c(C)sc2n1` the Potency was 0.316 µM (active).
For `CCCOc1ccccc1C1CC(=O)Nc2cc3c(cc21)OCO3` (centres undefined), the Potency was 10 µM (active).
In the case of `CCOc1cccc(-n2nnnc2-c2ccc(OC)cc2)c1`, the Potency is reported as 12.6 µM (active).
In the case of `O=C(Nc1ccccc1N1CCCCC1)c1ccc2nccnc2c1`, the Potency is reported as 10 µM (active).
With `O=C(Nc1ccccc1N1CCCCC1)c1cccc(F)c1` the Potency was 12.6 µM (active).
In the case of `CCn1c(SCC(=O)Nc2cc(C)c(Cl)cc2OC)nnc1-c1ccco1`, the Potency is reported as 12.6 µM (active).

Point of comparison: `Cc1ccc(CCn2c3c(c4ccccc42)CN(C)CC3)cn1`, “activity change, negative = inhibition” value -5.13%. Against it:
- c1cnn(-c2cc(N3CCOCC3)ncn2)c1 — higher, 17.7%
- c1ccc(-c2oc3ncnc(N4CCOCC4)c3c2-c2ccccc2)cc1 — higher, 6.93%
- CSc1nnc(CNC(=O)c2ccccc2)n1-c1ccc(F)cc1 — lower, -5.77%
- Cc1cccc(C(=O)O)c1[N+](=O)[O-] — higher, -4.85%
- CCOC(=O)c1cnc(-n2nc(C)cc2C)nc1Nc1cccc(C(C)=O)c1 — higher, 3.18%
- CCOC(=O)c1cnc(-n2nc(C)cc2C)nc1-n1nc(C)cc1C — higher, 28.9%
- O=C(Nc1ccccc1)N[C@H]1C[C@H](C(=O)O)Nc2cc(Cl)cc(Cl)c21 — lower, -9.62%
- O=C(CCCOc1ccccc1)Nc1cccc(C(=O)O)c1 — higher, -1.76%
- CN1CCN(c2cc(=O)n(-c3ccc(Cl)cc3)c(=O)[nH]2)CC1 — lower, -6.94%
- Cc1cc(N(C)C)cc(C)[n+]1[O-] — higher, 2.28%
- COC(=O)C1=C(C)NC(=O)NC1/C=C/c1ccccc1 (centres undefined) — higher, -5.12%
- COc1ccccc1NC(=O)C1=C(C)NC2=C(C(=O)CCC2)C1c1ccc(C)o1 (centres undefined) — higher, -1.9%
- O=C(O)CC(C(=O)O)C(CC(=O)O)C(=O)O (centres undefined) — lower, -8.47%
- CCCCC/C=C/C=C/C=O — higher, -1.75%
- CCOc1ccc(C(=O)Nc2cc(OC)ccc2OC)cc1 — higher, 8.36%
- CCOc1ccc2nc(N3CCCN(C(=O)Nc4ccccc4C)CC3)c(C#N)cc2c1 — higher, 4.72%
- CC(C)CCNc1nc(N2CCCC2)c2c(c1C#N)CCN(C)C2 — lower, -7.41%
- Cn1c(=O)n(C)c2cc(CNc3ccc(N4CCOCC4)c(C(=O)O)c3)ccc21 — higher, -4.36%
- COc1c(C)cccc1C(=O)Nc1cc(Cl)ccc1N1CCOCC1 — higher, 8.77%
- COc1ccc(OC)c2[nH]c(=O)c(CCNC(=O)C(C)(C)C)cc12 — higher, 11.6%
- COc1ccc(CNc2ncncc2-c2ccccc2OC)c(OC)c1 — higher, 11.5%
- COc1ccc(CNc2ncncc2-c2ccccc2C)c(OC)c1 — higher, 4.23%
- CCOC(=O)C1CCc2nc3ccccc3c(=O)n21 (centres undefined) — higher, 1.43%
- CCCCCCOC(=O)NCC(O)c1ccccc1 (centres undefined) — higher, 0.923%
- COc1ccccc1-c1nnc(SCC(=O)Nc2cc(C)on2)o1 — higher, -0.278%
- CCOc1ccccc1Nc1nnc(SCC(=O)Nc2cc(C)on2)s1 — lower, -11.6%
- C=C(C)Cn1c(SCC(=O)NCc2ccco2)nc2sc3c(c2c1=O)CCC3 — higher, 6.87%
- Cc1cc(NC(=O)Cn2nc(C(F)(F)F)c3c2CCCC3)no1 — higher, -5.04%
- COC(=O)[C@@]1(Cc2ccc(F)cc2)[C@H]2c3cc(C(=O)N4CCCC4)n(Cc4ccc(OC(F)(F)F)cc4)c3C[C@H]2CN1C(=O)c1ccccc1 — lower, -8.28%
- COc1cc2c(cc1OC)C(c1ccc(C)o1)CC(=O)N2 (centres undefined) — higher, 17.5%
- COCCOC(=O)C1=C(C)NC(=O)CC1c1cc2c(cc1Br)OCO2 (centres undefined) — higher, 4.43%
- CCCOC(=O)Nc1ccccc1C(N)=O — higher, 3.03%
- CCOc1ccc2nc(SC(CC)C(=O)Nc3cc(C)on3)sc2c1 (centres undefined) — higher, 5.36%
- C=CC(=C)CCC=C(C)C — higher, 1.32%
- CCOc1cccc(-c2nnc3sc(COc4ccc(OC)cc4)nn23)c1 — higher, 26.2%
- CCOC(=O)c1sc(=S)n(-c2cccc(OC)c2)c1N — higher, -1.32%
- COC(=O)c1ccc(OC(=O)c2nn(C)cc2Cl)c(OC)c1 — higher, -4.06%
- CCc1c(O)nc(SCC(=O)N2CCCCC2)n(-c2ccccc2C)c1=O — higher, 3.32%
- O=C(Nc1ccccc1N1CCN(c2ccccc2)CC1)c1cccc(F)c1 — higher, 17.9%
- Cc1ccccc1NC(=O)CNc1ccccc1N1CCCCC1 — lower, -7.03%
- O=C(CN1CCN(C2CCCCC2)CC1)Nc1ccccc1N1CCCCC1 — lower, -15.5%
- O=C(Nc1ccccc1N1CCN(C(=O)c2ccccc2)CC1)c1ccc2c(c1)OCO2 — higher, -2.12%
- Cn1cc(S(=O)(=O)N2CCC(Cc3ccccc3)CC2)c(=O)n(C)c1=O — higher, -3.51%
- Cc1ccc(Br)cc1 — lower, -7.98%
- O=C(NCc1ccccc1)[C@H]1C[C@@H]1[C@H](NP(=O)(c1ccccc1)c1ccccc1)c1ccccc1 — lower, -24.2%
- CCC[C@@H]1C[C@@]1(CCC)[C@@H](NC(=O)c1ccccc1)c1ccc(C(=O)OC)cc1 — higher, 5.13%
- Nc1nnc(C2CCCC2)s1 — higher, 3.27%
- COc1cc(Cl)c(C)cc1NC(=O)CSc1nnc(-c2cccnc2)n1Cc1ccco1 — lower, -6.01%
- CCc1cccc(C)c1NC(=O)CSc1nnc(-c2ccco2)n1N — lower, -6.03%
- COC(=O)[C@H]1C[C@@H]1[C@H](NC(=O)Oc1ccc(F)cc1)c1ccccc1 — higher, 1.37%
- NC(=O)c1ccccc1NC(=O)c1ccccc1F — higher, 5.08%
- COC(=O)[C@@]1(Cc2ccc(OC)cc2)[C@H]2c3cc(C(=O)N4CCCC4)n(Cc4ccc(OC(F)(F)F)cc4)c3C[C@H]2CN1C(=O)c1ccccc1 — higher, -3.5%
- O=C(CN1CCOCC1)Nc1c(-c2ccccc2)c2cc(Br)ccc2[nH]c1=O — lower, -5.45%

Point of comparison: `O=C1C(C=NCC2CCCO2)=C(O)c2ccccc21` (centres undefined), activity change, negative = inhibition 12.5% [at 7.6 µM]. Against it:
- O=C(NCc1ccc(Cl)c(Cl)c1)c1cccnc1 — lower, -25.4% [at 7.6 µM]
